Laboratory results published in PubChem BioAssay (EPA / NIEHS).
Inconclusive results are not listed. Calls of active or inactive are those of the source. How the source made its calls: active means hit-call score of the fitted dose curve at least 0.9, where 1 is the maximum; inconclusive means response in the unintended direction; inactive means score below 0.9.

How the values were obtained:
[1] = Tanguay_ZF_120hpf_MORT_legacy: (Legacy) Oregon State University Tanguay Lab 120 Hour Post-fertilization zebrafish Assay for Mortality (AID 2283633)
Outline: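 Mortality endpoint from a multiplexed whole-embryo zebrafish screen. Dechorionated wild-type embryos received compound at 6 hpf and remained under static exposure at 28C until 120 hpf, with death noted as a present/absent call.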

[2] = Tanguay_ZF_120hpf_YSE_legacy: (Legacy) Oregon State University Tanguay Lab 120 Hour Post-fertilization zebrafish Assay for Yolk Sac Edema (AID 2283634);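 on AC50: actives raise the incidence of yolk sac edema above the DMSO baseline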
Outline: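 Readout: presence or absence of yolk sac edema at 120 hpf, fitted upward against DMSO controls. Exposure ran statically from 6 hpf in dechorionated embryos kept at 28C.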

[3] = Tanguay_ZF_120hpf_EYE_legacy: (Legacy) Oregon State University Tanguay Lab 120 Hour Post-fertilization zebrafish Assay for Eye Malformation (AID 2283636);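 further: binary presence or absence of eye malformation scored by brightfield in 120 hpf larvae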
Outline: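 5D wild-type embryos, pronase-dechorionated at 4 hpf; static exposure 6–120 hpf, 28C, dark; DMSO 0.64% final; 5uM trimethyltin chloride positive control. Binary eye-defect scoring at 120 hpf; dead embryos not scored.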

[4] = Tanguay_ZF_120hpf_SNOU_legacy: (Legacy) Oregon State University Tanguay Lab 120 Hour Post-fertilization zebrafish Assay for Snout Malformation (AID 2283637)
Outline: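 Binary brightfield scoring of snout malformation at 120 hpf. Dechorionated 5D wild-type embryos, one per well, static exposure from 6 hpf at 28C, sealed and dark; final DMSO 0.64% (vol/vol), DMSO as baseline; 5uM trimethyltin chloride positive control.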

[5] = Tanguay_ZF_120hpf_JAW_legacy: (Legacy) Oregon State University Tanguay Lab 120 Hour Post-fertilization zebrafish Assay for Jaw Malformation (AID 2283638);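 on AC50: active means more embryos with jaw malformation than DMSO controls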
Outline: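 Static waterborne exposure of dechorionated wild-type (Tropical 5D) zebrafish from 6 to 120 hpf at 28C, 0.64% DMSO vehicle; 5uM trimethyltin chloride served as positive control. Jaw morphology recorded as binary at 120 hpf.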

[6] = Tanguay_ZF_120hpf_PE_legacy: (Legacy) Oregon State University Tanguay Lab 120 Hour Post-fertilization zebrafish Assay for Pericardial Edema (AID 2283640);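 on AC50: potency for increased incidence of pericardial edema versus DMSO baseline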
Outline: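 Read-out is the presence or absence of pericardial edema at 120 hpf under brightfield, with gain of signal fitted against DMSO controls. Larvae (5D wild-type) were statically exposed at 28C with 0.64% final DMSO.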

[7] = Tanguay_ZF_120hpf_BRAI_legacy: (Legacy) Oregon State University Tanguay Lab 120 Hour Post-fertilization zebrafish Assay for Brain Malformation (AID 2283641)
Outline: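 Brain malformation in Tropical 5D zebrafish was recorded as a binary endpoint after static compound exposure from early development to 120 hpf at 28C. Activity was analysed against DMSO as negative control.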

[8] = Tanguay_ZF_120hpf_SOMI_legacy: (Legacy) Oregon State University Tanguay Lab 120 Hour Post-fertilization zebrafish Assay for Somite Malformation (AID 2283647)
Outline: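 5D WT zebrafish; chorion removed 4 hpf; 1 embryo/well from 6 hpf; static exposure to 120 hpf, 28C, 0.64% DMSO final. Endpoint: somite malformation, binary, brightfield. Mortality excluded.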

[9] = Tanguay_ZF_120hpf_PFIN_legacy: (Legacy) Oregon State University Tanguay Lab 120 Hour Post-fertilization zebrafish Assay for Pectoral Fin Malformation (AID 2283648);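 further: each larva judged yes or no for fin defect by brightfield with dead larvae skipped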
Outline: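 Binary pectoral fin malformation call at 120 hpf by brightfield microscopy; 5D wild-type zebrafish, chorion removed at 4 hpf, one embryo per well from 6 hpf, static exposure at 28C; DMSO (0.64% final) as baseline.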

[10] = Tanguay_ZF_120hpf_CFIN_legacy: (Legacy) Oregon State University Tanguay Lab 120 Hour Post-fertilization zebrafish Assay for Caudal Fin Malformation (AID 2283649)
Outline: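 Embryos were collected from Tropical 5D wild-type adults and dechorionated at 4 hpf. At 6 hpf each was exposed, one per well, at 0.64% DMSO and 28C. At 120 hpf fin morphology was scored; dead embryos were excluded.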

[11] = Tanguay_ZF_120hpf_AXIS_legacy: (Legacy) Oregon State University Tanguay Lab 120 Hour Post-fertilization zebrafish Assay for Body Axis Malformation (AID 2283635);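 on AC50: potency for an increased fraction of larvae scored with body axis malformation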
Outline: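 Static 6–120 hpf chemical exposure of dechorionated wild-type 5D zebrafish, one per well at 28C; morphology endpoint scored binary at 120 hpf relative to DMSO control.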

[12] = Tanguay_ZF_120hpf_OTIC_legacy: (Legacy) Oregon State University Tanguay Lab 120 Hour Post-fertilization zebrafish Assay for Otic Vesicle Malformation (AID 2283639)
Outline: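 Wild-type zebrafish larvae, whole-embryo exposure from early stage to 120 hpf at 28C. Binary brightfield scoring of otic vesicle morphology, fitted in the positive direction against the DMSO baseline.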

Row | Compound | outcome [1] | outcome [2] | outcome [3] | outcome [4] | outcome [5] | outcome [6] | outcome [7] | outcome [8] | outcome [9] | outcome [10] | outcome [11] | AC50 [2] | AC50 [6] | AC50 [8] | AC50 [9] | AC50 [11] | AC50 [3] | AC50 [4] | AC50 [5] | outcome [12]
1 | CC(C)CCCCCCOC(=O)C1CCCCC1C(=O)OCCCCCCC(C)C (stereo not given) | inactive | inactive | inactive | inactive | inactive | inactive | inactive | inactive | inactive | inactive |  |  |  |  |  |  |  |  |  | 
2 | CCCOc1ccc(S(=O)(=O)N2CCN(CC)CC2)cc1-c1nc2c(CC)n(Cc3ccccn3)nc2c(=O)[nH]1 | inactive | inactive | inactive | inactive | inactive | inactive | inactive |  | inactive | inactive | inactive |  |  |  |  |  |  |  |  | 
3 | CC(C)C(=O)Nc1ccc([N+](=O)[O-])c(C(F)(F)F)c1 | inactive | inactive | inactive | inactive | inactive | inactive | inactive | inactive | inactive | inactive | inactive |  |  |  |  |  |  |  |  | 
4 | CCOc1ccc2[nH]cc(C(=O)NCc3ccccc3)c(=O)c2n1 | inactive | inactive | inactive | inactive | inactive | inactive | inactive | inactive | inactive | inactive | inactive |  |  |  |  |  |  |  |  | 
5 | COc1cc2c(c(OC)c1OC)-c1ccc(OC)c(=O)cc1[C@@H](NC(C)=O)CC2 | inactive |  | inactive | inactive | inactive |  |  |  |  | inactive | inactive | 27100 nM (active) | 26200 nM (active) | 25500 nM (active) | 21000 nM (active) |  |  |  |  | 
6 | CCCCCCOC(=O)CC(CC(=O)OCCCCCC)(OC(=O)CCC)C(=O)OCCCCCC | inactive | inactive | inactive |  | inactive | inactive | inactive | inactive | inactive | inactive | inactive |  |  |  |  |  |  |  |  | 
7 | CCN(CC)C(=S)SSC(=S)N(CC)CC | inactive |  |  |  |  |  | inactive |  | inactive | inactive |  | 425 nM (active) | 1220 nM (active) | 619 nM (active) |  | 360 nM (active) | 1400 nM (active) | 1400 nM (active) | 1240 nM (active) | inactive
8 | c1ccc2c(c1)-c1cccc3c1c-2cc1ccccc13 | inactive | inactive | inactive | inactive |  |  | inactive | inactive | inactive | inactive |  |  |  |  |  |  |  |  |  | 
9 | O=c1[nH]cnc2c1ncn2[C@H]1CC[C@@H](CO)O1 | inactive | inactive | inactive | inactive | inactive | inactive |  | inactive | inactive | inactive | inactive |  |  |  |  |  |  |  |  | 
10 | NC(=O)N1c2ccccc2C=Cc2ccccc21 | inactive | inactive | inactive | inactive | inactive | inactive | inactive | inactive | inactive | inactive | inactive |  |  |  |  |  |  |  |  | 
11 | OCc1ccccc1 | inactive | inactive | inactive | inactive | inactive | inactive | inactive | inactive | inactive | inactive | inactive |  |  |  |  |  |  |  |  | inactive
